The source of these data is PubChem BioAssay.

A short description of test [1]: anti-His antibody binders, primary screen, artefact control for SMM control protein annotation, biochemical, small-molecule microarray, 635 nm fluorescence (AID 1128).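 Note: score merges feature fluorescence with signal-to-noise for each printed compound spot.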 Conditions: anti-His Alexa647 antibody binding, higher = more signal.
The test system of test [2] is Human papillomavirus type 1a E7 protein (residues 1-88). The test is described as follows: HPV1a E7 small-molecule binders, primary screen, biochemical, small-molecule microarray, residues 1-88, 635 nm (AID 1129). Conditions: small-molecule microarray binding, fluorescence 635 nm; higher = more signal.
In test [3] the target is Focal adhesion kinase 1 (Homo sapiens) (UniProt Q05397). The test is described as follows: small-molecule microarray binders of FAK, primary screen, biochemical, 635/667 nm fluorescence, BSA, DTT (AID 1130).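 Note: composite of spot emission at 667 nm and signal to noise over triplicate slides.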 Conditions: PTK2 binding, 635 nm fluorescence, higher = more signal.
The subject of test [4] is Fibrinogen (Alexa647-labelled). The test is described as follows: fibrinogen binders on compound microarrays, profiling panel, artefact control for SMM control-protein annotation, biochemical, small-molecule microarray, 635/667 nm fluorescence (AID 1131).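 Note: z-score merges 667 nm fluorescence with per-spot signal-to-noise over triplicate slides.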 Conditions: fibrinogen-A647 binding fluorescence, higher = more signal.
Test [5] has as its target Follistatin (Homo sapiens) (UniProt P19883). The test can be described thus: follistatin binders on small-molecule microarrays, primary screen, biochemical, small-molecule microarray, 635/667 nm fluorescence (AID 1132). Conditions: FST binding, 635 nm fluorescence, higher = more signal.
Test [6] deals with Fibroblast growth factor 2 (Homo sapiens) (UniProt P09038). The test can be described thus: FGF2 binders on small-molecule microarrays, primary screen, biochemical, small-molecule microarray, 635/667 nm fluorescence (AID 1133). To be noted: small-molecule microarray binding, FGF2, fluorescence 635/667; higher = more signal.
A short description of test [7]: mitochondrial membrane potential change in A549 cells, profiling panel, cell-based, JC-1 fluorescence, basal, 24 h, 100 nL (AID 1138).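 Note: A549 lung adenocarcinoma cells under basal conditions with no added stimulus; test concentration not given here.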 Conditions: higher = more signal.
The subject of a further test is Lefty1. The test can be described thus: Lefty1 binders on small-molecule microarrays, primary screen, biochemical, small-molecule microarray, 635/667 nm fluorescence (AID 1139). To be noted: small-molecule microarray binding, fluorescence 635/667; higher = more signal.
In test [8] the test system is wheat germ agglutinin (Triticum aestivum), Alexa647-labelled. The test is described as follows: wheat germ agglutinin binders on compound microarrays, profiling panel, artefact control for SMM control-protein annotation, biochemical, small-molecule microarray, 635/667 nm fluorescence (AID 1140).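 Note: score merges 667 nm feature emission with signal to noise over triplicate slides.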 To be noted: WGA-A647 binding, 635 nm fluorescence, higher = more signal.

Test [9] addresses Luciferin 4-monooxygenase (Photinus pyralis) (UniProt P08659). The test is described as follows: firefly luciferase enzyme inhibitors, primary screen, biochemical, luminescence, purified enzyme, 2006 set (AID 1141).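 Note: cell-free assay with purified firefly luciferase at 100 ng per well in PBS; test concentration not given here.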 To be noted: SteadyGlo luminescence, 30 min, higher = more signal, called active from +8 up or from −8 down.
In test [10] the test system is Wnt5a (protein binding on small-molecule microarray). The test is described as follows: Wnt5a binders on small-molecule microarray, primary screen, biophysical, 635/667 nm fluorescence (AID 1142).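 Note: fluorescence read at 667 nm with signal to noise per printed feature.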 To be noted: 635 nm fluorescence, higher = more signal.
Test [11] can be described thus: cell viability in Huh7 cells, primary screen, cytotoxicity control for HCV replication inhibitor project, CellTiter-Glo luminescence, basal, 48 h (AID 1143).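 Note: Huh7 hepatoma cells carrying a hepatitis C replication reporter with no stimulus; test concentration not given here.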 To be noted: Huh7 HCV replicon, higher = more signal, called active from +8 up or from −8 down. Background: In ATP-based viability assays light output follows the ATP content of the culture.
A short description of test [12]: P. aeruginosa biofilm formation inhibitors, primary screen, PAO1 strain, BacTiter-Glo luminescence, LB-PBS (AID 1144). Conditions: 12 h, higher = more signal.
Test [13] is described as follows: CREB reporter modulators without forskolin, primary screen, cell-based, PC12, CRE-LacZ reporter, unstimulated (AID 1145). To be noted: no forskolin, luminescence, 4.5 h, higher = more signal, called active from +8 up or from −8 down.
Test [14] is described as follows: CREB reporter modulators under forskolin, primary screen, cell-based, PC12, CRE-LacZ reporter, forskolin-stimulated (AID 1146).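 Note: PC12 cells with 6xCRE LacZ reporter stimulated by forskolin 10 µM; beta-galactosidase reporter signal reflecting CREB driven transcription.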 To be noted: luminescence, 4.5 h, higher = more signal, called active from +8 up or from −8 down.
The target in test [15] is Streptavidin (Streptomyces avidinii) (UniProt P22629). The test can be described thus: streptavidin binders on small-molecule microarray, primary screen, artefact control for SMM compound annotation, biophysical, 635/667 nm fluorescence (AID 1147).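 Note: signal reflects streptavidin binding to arrayed compounds as a control protein.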 Conditions: streptavidin binding, higher = more signal.
Test [16] can be described thus: small-molecule binders of probe aInhba, primary screen, biochemical, small-molecule microarray, 635/667 nm fluorescence (AID 1148).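 Note: score merges 667nm spot fluorescence with signal-to-noise for antibody binding to printed compounds.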 To be noted: higher = more signal.
Test [17] deals with Torsin-1A (Homo sapiens) (UniProt O14656). The test can be described thus: torsin A binders from cell lysate, primary screen, small-molecule microarray, wild-type, 635/667 nm (AID 1149). Conditions: COS7 hTOR1A-WT lysate, 635 nm fluorescence, higher = more signal.
Test [18] shares this target. The test is described as follows: small-molecule binders of mutant TOR1A in lysate, primary screen, cell lysate, small-molecule microarray, COS7 lysate, 635/667 nm fluorescence (AID 1150).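 Note: score pools 667 nm emission and signal to noise measuring lysate protein binding.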 To be noted: COS7 hTOR1A mutant lysate, 635 nm fluorescence, higher = more signal.
In test [19] the test system is Sonic hedgehog protein (Shh). The test is described as follows: small-molecule binders of Shh protein, primary screen, biochemical, small-molecule microarray, 635/667 nm fluorescence (AID 1151).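 Note: Shh protein binding to compounds spotted on small-molecule microarray slides; score combines spot fluorescence intensity with signal-to-noise across triplicate slides.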 Conditions: small-molecule microarray binding, 635 nm fluorescence; higher = more signal.

Molecules are shown by their SMILES. Calls of active or inactive are those of the source. Unless noted, the rule behind the calls is not given here.

Chain of Fibroblast growth factor 2 (Homo sapiens) (P09038 whole entry, looked up): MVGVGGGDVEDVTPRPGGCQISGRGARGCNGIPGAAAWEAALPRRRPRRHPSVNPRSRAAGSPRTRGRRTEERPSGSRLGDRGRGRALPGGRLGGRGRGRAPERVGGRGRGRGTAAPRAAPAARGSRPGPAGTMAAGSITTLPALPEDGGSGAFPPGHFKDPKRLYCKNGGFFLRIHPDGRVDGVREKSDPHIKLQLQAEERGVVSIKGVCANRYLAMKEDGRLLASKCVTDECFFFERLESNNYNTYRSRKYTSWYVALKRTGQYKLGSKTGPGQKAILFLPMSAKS
Chain of Streptavidin (Streptomyces avidinii) (P22629 whole entry, looked up): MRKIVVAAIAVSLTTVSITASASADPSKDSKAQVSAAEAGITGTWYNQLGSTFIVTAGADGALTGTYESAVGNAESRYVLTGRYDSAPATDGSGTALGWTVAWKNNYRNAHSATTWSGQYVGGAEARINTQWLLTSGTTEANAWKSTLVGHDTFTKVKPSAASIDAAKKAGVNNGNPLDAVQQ
Chain of Follistatin (Homo sapiens) (P19883 whole entry, looked up): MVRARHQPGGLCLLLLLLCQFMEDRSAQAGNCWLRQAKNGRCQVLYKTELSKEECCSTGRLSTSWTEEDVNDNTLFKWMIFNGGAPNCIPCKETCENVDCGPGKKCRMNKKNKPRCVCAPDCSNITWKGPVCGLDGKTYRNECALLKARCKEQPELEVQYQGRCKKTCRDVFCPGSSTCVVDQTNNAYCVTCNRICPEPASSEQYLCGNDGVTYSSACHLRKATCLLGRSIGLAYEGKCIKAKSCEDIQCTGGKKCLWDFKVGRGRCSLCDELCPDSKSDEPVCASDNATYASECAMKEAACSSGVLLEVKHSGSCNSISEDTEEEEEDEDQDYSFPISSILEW
Chain of Torsin-1A (Homo sapiens) (O14656 whole entry, looked up): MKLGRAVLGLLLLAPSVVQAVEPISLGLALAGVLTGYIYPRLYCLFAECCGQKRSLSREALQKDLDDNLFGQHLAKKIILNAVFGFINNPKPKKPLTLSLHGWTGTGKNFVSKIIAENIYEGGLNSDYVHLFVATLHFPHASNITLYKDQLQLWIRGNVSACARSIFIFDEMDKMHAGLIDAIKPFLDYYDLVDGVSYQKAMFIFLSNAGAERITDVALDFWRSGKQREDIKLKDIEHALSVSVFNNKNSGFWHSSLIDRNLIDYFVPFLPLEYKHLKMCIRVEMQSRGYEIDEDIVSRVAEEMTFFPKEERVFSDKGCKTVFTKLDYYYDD
Chain of Focal adhesion kinase 1 (Homo sapiens) (Q05397 whole entry, looked up): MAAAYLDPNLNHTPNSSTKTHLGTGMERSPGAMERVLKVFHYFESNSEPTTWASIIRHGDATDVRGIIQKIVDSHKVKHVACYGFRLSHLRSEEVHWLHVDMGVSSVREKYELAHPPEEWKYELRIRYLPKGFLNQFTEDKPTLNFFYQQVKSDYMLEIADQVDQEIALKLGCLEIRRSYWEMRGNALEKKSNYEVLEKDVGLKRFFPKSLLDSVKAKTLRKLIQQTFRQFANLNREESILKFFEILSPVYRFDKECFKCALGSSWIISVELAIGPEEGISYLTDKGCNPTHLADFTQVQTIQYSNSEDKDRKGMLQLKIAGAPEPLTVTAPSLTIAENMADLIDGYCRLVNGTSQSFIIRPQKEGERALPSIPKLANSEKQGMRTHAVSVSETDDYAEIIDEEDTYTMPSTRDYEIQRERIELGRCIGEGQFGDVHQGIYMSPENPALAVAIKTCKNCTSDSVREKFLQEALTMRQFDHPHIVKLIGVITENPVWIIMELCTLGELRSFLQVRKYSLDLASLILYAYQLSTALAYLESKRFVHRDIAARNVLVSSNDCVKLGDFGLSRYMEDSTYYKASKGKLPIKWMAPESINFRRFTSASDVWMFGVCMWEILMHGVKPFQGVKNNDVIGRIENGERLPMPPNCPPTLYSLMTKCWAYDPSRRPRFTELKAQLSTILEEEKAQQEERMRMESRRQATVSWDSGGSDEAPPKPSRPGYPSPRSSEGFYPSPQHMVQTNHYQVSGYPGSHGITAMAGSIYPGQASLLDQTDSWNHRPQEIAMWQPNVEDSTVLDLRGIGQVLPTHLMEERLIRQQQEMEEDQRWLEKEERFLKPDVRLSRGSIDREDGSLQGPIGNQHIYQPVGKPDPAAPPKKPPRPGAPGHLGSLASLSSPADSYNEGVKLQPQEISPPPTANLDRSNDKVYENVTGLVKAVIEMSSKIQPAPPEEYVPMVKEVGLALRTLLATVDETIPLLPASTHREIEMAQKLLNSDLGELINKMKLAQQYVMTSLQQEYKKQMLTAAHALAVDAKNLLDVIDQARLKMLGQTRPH
Chain of Luciferin 4-monooxygenase (Photinus pyralis) (P08659 whole entry, looked up): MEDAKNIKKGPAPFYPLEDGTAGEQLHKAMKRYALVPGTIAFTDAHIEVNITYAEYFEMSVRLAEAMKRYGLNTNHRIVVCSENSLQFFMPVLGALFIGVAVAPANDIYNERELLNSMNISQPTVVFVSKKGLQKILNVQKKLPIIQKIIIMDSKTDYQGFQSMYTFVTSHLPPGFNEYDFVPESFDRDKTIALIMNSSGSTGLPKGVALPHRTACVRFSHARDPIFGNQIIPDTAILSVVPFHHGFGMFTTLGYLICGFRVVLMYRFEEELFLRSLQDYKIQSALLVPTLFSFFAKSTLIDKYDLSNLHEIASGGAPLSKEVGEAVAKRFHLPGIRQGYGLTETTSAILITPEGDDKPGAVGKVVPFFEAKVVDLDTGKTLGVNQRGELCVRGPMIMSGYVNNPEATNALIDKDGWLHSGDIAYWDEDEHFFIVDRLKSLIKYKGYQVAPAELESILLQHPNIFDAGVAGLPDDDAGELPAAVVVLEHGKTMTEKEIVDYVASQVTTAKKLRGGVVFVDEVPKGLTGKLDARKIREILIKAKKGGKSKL

Turning to `C=CCOC(=O)[C@@H]1[C@H]2C(=O)O[C@H](c3ccccc3)[C@H](c3ccccc3)N2[C@H](c2ccc(OCCOC(=O)[C@@H]3C[C@@H]4C(=O)N[C@@H](CCCCNC(C)=O)C(=O)N4[C@@H]3c3ccc(O)cc3)cc2)[C@@]12C(=O)Nc1ccc(I)cc12`, the composite z-score amounted to 1.73 in test [1]; 1.21 in [2]; 0.478 in test [3]; 0.207 in test [4]; 1.41 in test [5]; 1.62 in [6]. The composite z-score with Lefty1 was 1.37; in test [8], 0.412; in test [10] it was 0.681; in [15], -0.0068; in [16], 0.591; with Torsin-1A (Homo sapiens) [17], 0.928. Further, the composite z-score with Torsin-1A (Homo sapiens) [18] turned out to be 0.27; in test [19], 1.81. The z-score was -1.37 in test [7]; -0.576 (inactive) in test [9]; -0.0705 (inactive) in test [11]; -0.128 (inactive) in test [12]; -0.805 (inactive) in test [13]; -1.32 (inactive) in test [14].
Turning to `COCCCNC(=O)[C@@]1(Cc2ccccc2)COC(c2ccc(OCCCO)cc2)=N1`, the composite z-score in [1] is 2.66; in [2] it was 1.21; in test [3], 0.953; in test [4], 1; in test [5], 0.645; in test [6], 0.986. Further, the composite z-score in the test with Lefty1 is -1.07; in test [8], 0.509; in [10], 0.788; in test [15], -0.207; in test [16] it was 0.263; in the test with Torsin-1A (Homo sapiens) [17], 0.673. For the same compound, the composite z-score is 0.878 with Torsin-1A (Homo sapiens) [18] and -0.795 in [19]. In addition, the z-score in test [7] is 0.814; in test [9] it was 0.272 (inactive); in test [11], -1.02 (inactive); in [12], 0.211 (inactive); in [13], -0.0808 (inactive); in [14], 0.347 (inactive).
In the case of `O=C1C[C@@](C(=O)NCc2ccccc2)(c2ccc([N+](=O)[O-])cc2)[C@@H](c2ccc(CO)cc2I)N1C1CCCCC1`, the composite z-score in [1] amounted to 1.12; in [2], 1.2; in test [3], 0.532; in [4] it was 0.805; in [5], 1.43; in [6], 1.25. The composite z-score with Lefty1 came out at 0.721; in test [8], 0.411; in test [10], 0.286; in test [15], 0.0068; in [16] it was 0.572; with Torsin-1A (Homo sapiens) [17] it was 0.89. In addition, the composite z-score was found to be 0.217 with Torsin-1A (Homo sapiens) [18] and 1.13 in [19]. The z-score is -0.0219 in test [7]; -1.2 (inactive) in [9]; -4.73 (inactive) in [11]; 0.781 (inactive) in test [12]; 0.234 (inactive) in test [13]; 0.583 (inactive) in test [14].
With `COC(=O)[C@@]1(Cc2ccccc2)[C@H]2c3cc(C(=O)N(C)C)n(Cc4ccccn4)c3C[C@H]2CN1C(=O)c1ccccc1`, the composite z-score in test [1] was 1.54; in [2], 0.827; in [3], 1.56; in test [4], 1.04; in [5], -0.226; in [6], -0.389. Also, the composite z-score is -0.225 in the test on Lefty1; 0.88 in [8]; 0.283 in test [10]; 2.27 in test [15]; 0.38 in [16]; -0.208 with Torsin-1A (Homo sapiens) [17]. The composite z-score in the test with Torsin-1A (Homo sapiens) [18] is 0.239; in test [19], -0.709. Also, the z-score in test [7] is -0.128; in [9], 1.56 (inactive); in test [11] it was -1.16 (inactive); in test [12] it was -0.0189 (inactive); in test [13], 1.73 (inactive); in test [14], 1.42 (inactive).
`COC(=O)[C@@]1(Cc2ccc(OC)cc2)[C@H]2c3cc(C(=O)N4CCCC4)n(Cc4ccc(C)o4)c3C[C@H]2CN1C(=O)c1ccccc1`: the composite z-score is 0.849 in [1]; 1.2 in [2]; -0.0727 in test [3]; -0.369 in test [4]; 1.09 in test [5]; -0.648 in test [6]. Moreover, the composite z-score was -0.211 in the test on Lefty1; 0.26 in test [8]; 0.989 in test [10]; 0.458 in [15]; 0.505 in test [16]; -1.39 with Torsin-1A (Homo sapiens) [17]. In addition, the composite z-score with Torsin-1A (Homo sapiens) [18] was 0.285; in test [19], -0.754. Also, the z-score is -3.11 in test [7]; -22.4 (active) in test [9]; -5.19 (inactive) in test [11]; -0.101 (inactive) in [12]; -0.758 (inactive) in test [13]; -2.15 (inactive) in test [14].
